The text below walks through data of PMC5540273 (PLoS ONE, 2017).

Among the test systems are VRK2; WEE1; WEE2; WNK1; WNK2; WNK3; WNK4; ZAK; ZAP70; p38-delta.
Holding throughout (conditions): concentration: 1 μM, replicates: in singlicate; n = 1
A further assay has as its system T1, VPS34.
T1 construct: gene PIK3C3

A further assay deals with T2, YANK1.
T2 construct: gene STK32A

For the next assay, the system named is T3, YANK2.
T3 construct: gene STK32B

A further assay concerns T4, YANK3.
T4 construct: gene STK32C

A further assay has as its system T5, YES.
T5 construct: gene YES1

The test system of a further assay is T6, YSK1.
T6 construct: gene STK25

The test system of another assay is T7, YSK4.
T7 construct: gene MAP3K19

The next assay deals with T8, p38-alpha.
T8 construct: gene MAPK14

The test system of another assay is T9, p38-beta.
T9 construct: gene MAPK11

The next assay relates to T10, p38-gamma.
T10 construct: gene MAPK12
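Note: KINOMEscan kinase panel screen.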

On to `[2H]C([2H])(c1cccc(C(F)(F)F)c1C)n1ccn2c(=O)nc(N3CCOCC3)cc12` [GSK2336394], for which the “%Inh” value in the assay on VPS34 was 0%; in the assay with VRK2, 0%; in the assay with WEE1, 9%; with WEE2, 10%; in the assay with WNK1, 7%; with WNK2, 0%. The “%Inh” value was 28% in the assay on WNK3; 36% with WNK4; 11% in the assay on YANK1; 0% in the assay with YANK2; 0% in the assay with YANK3; 7% with YES. Also, the “%Inh” value in the assay with YSK1 worked out at 0%; in the assay with YSK4 it was 26%; in the assay on ZAK, 4%; with ZAP70, 24%; in the assay with p38-alpha, 0%; in the assay with p38-beta, 0%. The figures for the “%Inh” value with p38-delta and in the assay on p38-gamma were 46% and 0%, respectively.

As for `CC(=O)Nc1ccc(COc2ccc(Nc3ccnc4cc(-c5ccccn5)ccc34)cc2)cc1.Cl` [GW440148], the “%Inh” value with VPS34 stood at 0%; in the assay with VRK2 it was 0%; with WEE1, 18%; in the assay on WEE2, 0%; with WNK1 it was 10%; in the assay with WNK2 it was 9%. For the same molecule, the “%Inh” value was 21% with WNK3; 83% in the assay on WNK4; 6% in the assay with YANK1; 2% in the assay with YANK2; 0% in the assay with YANK3; 23% in the assay on YES. For the same molecule, the “%Inh” value in the assay with YSK1 is listed as 18%; in the assay with YSK4 it was 18%; with ZAK it was 73%; in the assay on ZAP70, 0%; in the assay with p38-alpha, 28%; in the assay on p38-beta it was 0%. Also, the “%Inh” value with p38-delta is 40%; with p38-gamma it was 0%.

With `CC(C)Oc1ccc2c(-c3ccnc(Nc4ccc(N5CCN(C)CC5)cc4)n3)cnn2n1` [GW696155], the “%Inh” value amounted to 96% in the assay on VPS34; 8% with VRK2; 30% in the assay on WEE1; 0% with WEE2; 12% with WNK1; 42% in the assay with WNK2. In addition, the “%Inh” value in the assay on WNK3 is 52%; in the assay on WNK4, 31%; in the assay on YANK1 it was 0%; in the assay on YANK2, 0%; in the assay with YANK3, 0%; with YES, 54%. Moreover, the “%Inh” value in the assay with YSK1 is given as 71%; in the assay on YSK4, 99.8%; with ZAK it was 0%; in the assay on ZAP70 it was 65%; in the assay with p38-alpha, 17%; with p38-beta it was 0%. Besides, the “%Inh” value in the assay on p38-delta was determined as 72%; in the assay on p38-gamma, 62%.

Turning to `Cc1c2ccc(N(C)c3ccnc(Nc4cccc(S(N)(=O)=O)c4)n3)cc2nn1Cc1ccccc1.Cl.Cl` [GW787226], the “%Inh” value was 0% with VPS34; 0% in the assay with VRK2; 0% in the assay with WEE1; 6% in the assay on WEE2; 0% in the assay with WNK1; 0% with WNK2. Besides, the “%Inh” value in the assay on WNK3 was 0%; with WNK4 it was 0%; with YANK1, 0%; in the assay on YANK2, 0%; in the assay on YANK3, 0%; with YES, 50%. The “%Inh” value with YSK1 is given as 24%; in the assay with YSK4, 25%; with ZAK, 17%; in the assay with ZAP70, 0%; in the assay with p38-alpha it was 0%; with p38-beta it was 2%. Besides, the “%Inh” value in the assay with p38-delta was found to be 0%; in the assay on p38-gamma, 35%.

As to `Cn1ccc2ncnc(Oc3ccc(NC(=O)Nc4ccncc4)c(Cl)c3)c21`, the “%Inh” value with VPS34, with VRK2, in the assay on WEE1, with WEE2, with WNK1 and in the assay on WNK2 was 0% each time. For the same molecule, the “%Inh” value came out at 0% in the assay with WNK3; 0% in the assay on WNK4; 0% in the assay on YANK1; 5% with YANK2; 9% in the assay with YANK3; 0% with YES. The “%Inh” value with YSK1 is 3%; with YSK4 it was 0%; in the assay with ZAK, 0%; with ZAP70 it was 7%; in the assay with p38-alpha, 0%; with p38-beta it was 18%. Besides, the figures for the “%Inh” value in the assay on p38-delta and in the assay on p38-gamma were 4% and 8%, respectively.

Take `NS(=O)(=O)c1cccc(-c2ccc3nccc(-c4cccc(S(N)(=O)=O)c4)c3c2)c1` [GW867253]: the “%Inh” value in the assay with VPS34 stood at 78%; with VRK2 it was 12%; in the assay with WEE1, 0%; in the assay on WEE2 it was 0%; in the assay on WNK1 it was 7%; in the assay on WNK2 it was 0%. Further, the “%Inh” value in the assay on WNK3, in the assay with WNK4, in the assay on YANK1, with YANK2, with YANK3 and in the assay with YES was 0% each time. The “%Inh” value came to 0% with YSK1; 26% with YSK4; 2% in the assay on ZAK; 12% in the assay on ZAP70; 1% with p38-alpha; 3% in the assay on p38-beta. Moreover, the “%Inh” value in the assay on p38-delta and in the assay on p38-gamma was 0% each time.

Consider `O=C1Cc2cc(Nc3nc(NCc4cccc(S(=O)(=O)C(F)(F)F)c4)ncc3C(F)(F)F)ccc2N1`, for which the “%Inh” value in the assay on VPS34 is listed as 0%; with VRK2, 23%; in the assay on WEE1, 0%; in the assay with WEE2 it was 0%; with WNK1, 0%; in the assay with WNK2, 6%. In addition, the “%Inh” value with WNK3 worked out at 0%; in the assay on WNK4 it was 0%; in the assay on YANK1 it was 0%; with YANK2, 0%; in the assay with YANK3, 0%; in the assay on YES it was 8%. Further, the “%Inh” value amounted to 10% in the assay with YSK1; 25% in the assay with YSK4; 1% in the assay with ZAK; 9% with ZAP70; 22% in the assay on p38-alpha; 0% with p38-beta. The “%Inh” value in the assay on p38-delta was determined as 15%; with p38-gamma, 0%.

Regarding `COc1cc2c(cc1OCCN1CCN(C)CC1)ncc1c3ccc(C#N)cc3[nH]c21`, the “%Inh” value with VPS34 is on record as 0%; with VRK2, 0%; in the assay with WEE1 it was 24%; in the assay on WEE2 it was 3%; in the assay with WNK1, 0%; in the assay on WNK2, 0%. For the same molecule, the “%Inh” value in the assay with WNK3 came to 0%; with WNK4, 0%; in the assay on YANK1, 0%; in the assay on YANK2, 0%; in the assay on YANK3, 35%; in the assay with YES, 3%. The “%Inh” value in the assay on YSK1 stood at 0%; in the assay on YSK4 it was 89%; in the assay with ZAK, 0%; with ZAP70, 0%; with p38-alpha, 0%; in the assay with p38-beta, 1%. Besides, the “%Inh” value in the assay with p38-delta came out at 7%; in the assay on p38-gamma it was 35%.

In the case of `COc1ccc(Nc2nccc(N3CCC(NC(=O)Nc4cc(C)ccc4C)C3)n2)cc1` (stereo not shown) [GSK1379741], the “%Inh” value in the assay with VPS34 turned out to be 0%; in the assay on VRK2, 0%; in the assay on WEE1, 14%; with WEE2, 0%; in the assay with WNK1, 7%; in the assay on WNK2 it was 59%. Moreover, the “%Inh” value in the assay on WNK3 came to 18%; in the assay with WNK4 it was 40%; in the assay on YANK1 it was 0%; with YANK2, 0%; in the assay on YANK3, 8%; in the assay on YES, 13%. In addition, the “%Inh” value is on record as 0% with YSK1; 19% in the assay on YSK4; 5% in the assay on ZAK; 0% with ZAP70; 0% in the assay with p38-alpha; 0% in the assay with p38-beta. The “%Inh” value is 47% in the assay with p38-delta and 0% with p38-gamma.

In the case of `Cl.Oc1cccc(Nc2ccnc3cc(-c4ccncc4)ccc23)c1` [GW494601], the “%Inh” value in the assay with VPS34 was 34%; with VRK2, 6%; in the assay on WEE1, 10%; in the assay with WEE2, 7%; with WNK1, 0%; with WNK2, 13%. For the same molecule, the “%Inh” value is given as 41% in the assay on WNK3; 46% in the assay on WNK4; 33% in the assay with YANK1; 12% with YANK2; 0% in the assay on YANK3; 94.6% with YES. Moreover, the “%Inh” value with YSK1 came to 7%; with YSK4 it was 91.7%; in the assay on ZAK, 84%; in the assay with ZAP70, 2%; with p38-alpha, 50%; in the assay with p38-beta it was 0%. Also, the “%Inh” value in the assay with p38-delta was found to be 25%; in the assay with p38-gamma it was 0%.

Regarding `NS(=O)(=O)CCc1cccc(Nc2nccc(-c3c(-c4cccc(NC(=O)c5c(F)cccc5F)c4)nn4ccccc34)n2)c1` [GSK336735], the “%Inh” value with VPS34 worked out at 0%; in the assay with VRK2, 0%; in the assay with WEE1 it was 0%; in the assay on WEE2, 0%; in the assay with WNK1, 0%; with WNK2, 6%. Also, the “%Inh” value in the assay on WNK3 is 18%; in the assay with WNK4 it was 12%; in the assay on YANK1 it was 23%; in the assay on YANK2, 77%; in the assay on YANK3, 37%; with YES, 99.8%. For the same molecule, the “%Inh” value came to 24% in the assay on YSK1; 20% in the assay with YSK4; 98.4% in the assay with ZAK; 0% in the assay with ZAP70; 97.8% in the assay with p38-alpha; 98.7% in the assay with p38-beta. For the same molecule, the “%Inh” value in the assay with p38-delta is 54%; in the assay with p38-gamma it was 0%.
